# Measured values taken from PubChem BioAssay AID1259372 (The Scripps Research Institute Molecular Screening Center, 2018).
# Hit rate of the full screen: of about 4,700 compounds, about 760 (16%) were called active.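 The calls were made as follows: active = inhibition above a cutoff derived from the DMSO control wells (cut at about 28% in these data); inactive = the rest.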 Not all results are given here.
# Target: Microphthalmia-associated transcription factor (Homo sapiens) (UniProt O75030)
# Assay: MITF inhibitors, retest of hits, confirmation, biochemical, AlphaScreen, triplicate (AID 1259372)
# Settings: AlphaScreen MITF homodimerization, biotin/His-MITF beads; at 2.6 µM; active compounds read high
# Chain of Microphthalmia-associated transcription factor (Homo sapiens) (O75030 whole entry, looked up): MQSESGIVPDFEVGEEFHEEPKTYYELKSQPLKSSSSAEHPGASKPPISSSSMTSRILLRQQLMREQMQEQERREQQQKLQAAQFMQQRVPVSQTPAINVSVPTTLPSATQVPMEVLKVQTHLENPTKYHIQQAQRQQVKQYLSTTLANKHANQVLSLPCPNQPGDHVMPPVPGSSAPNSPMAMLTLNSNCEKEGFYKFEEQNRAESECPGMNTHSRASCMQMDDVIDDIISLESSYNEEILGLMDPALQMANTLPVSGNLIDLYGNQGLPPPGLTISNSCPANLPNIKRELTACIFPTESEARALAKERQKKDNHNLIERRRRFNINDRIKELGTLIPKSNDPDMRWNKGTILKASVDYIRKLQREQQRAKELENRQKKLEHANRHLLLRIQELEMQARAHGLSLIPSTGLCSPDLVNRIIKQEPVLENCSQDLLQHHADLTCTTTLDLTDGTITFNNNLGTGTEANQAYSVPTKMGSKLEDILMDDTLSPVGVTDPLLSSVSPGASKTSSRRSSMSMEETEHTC
row,SMILES,inhibition
1,Fc1ccccc1CN1CCN(Cc2ccccc2F)CC1,4.39% (inactive)
2,CCOC(=O)C1C2NC(=S)N(CC)C1(C)Oc1ccc(Cl)cc12 (stereo not given),33.4% (active)
3,CCC(C)N1CCN(Cc2cccc(OC)c2)CC1 (stereo not given),13.4% (inactive)
4,CSc1ccccc1NC(=O)CN(C)CC(=O)Nc1ccc(C#N)c(Cl)c1,4.26% (inactive)
5,COc1cc(NC(=O)CCc2nc(C3=CCN(C)CC3)no2)cc(OC)c1OC,66.9% (active)
6,CCOC(=O)C1C2NC(=S)N(c3ccc(F)cc3)C1(C)Oc1c(OCC)cccc12 (stereo not given),24.2% (inactive)
7,CN1CCC(N(C)c2ncnc3scc(-c4ccc(Cl)cc4)c23)CC1,-5.93% (inactive)
8,CCC(C)N1CCN(Cc2ccc(SC)cc2)CC1 (stereo not given),3.6% (inactive)
9,CCC(CC)N1CCN(Cc2ccc(F)cc2)CC1,3.06% (inactive)
10,COc1ccc(CN2CCN(Cc3ccccc3)CC2)cc1C,-1.48% (inactive)
